# What was measured:
# [1] = test system: Vero E6 infected with SARS-CoV-2; experiment: morphology score (similarity to uninfected cells); higher = more like uninfected cells; details: 24 h
# [2] = test system: Vero E6 infected with SARS-CoV-2; experiment: SARS-CoV-2 infection rate relative to infected DMSO; higher = more infection, active = 60 or less; details: 24 h
Structure (SMILES),morphology score [1],SARS-CoV-2 infection rate [2]
O=C(O)CCn1c2c(c3ccccc31)C[C@H](NS(=O)(=O)c1ccc(F)cc1)CC2 [ramatroban] (10 µM),-0.0055,102% (inactive)
COC(=O)C(c1ccccc1)C1CCCCN1 (configuration not stated) (10 µM),0.0486,114% (inactive)
C[C@H](N)C(=O)N[C@@]1(C(=O)O)C[C@@H](Sc2nnc[nH]2)[C@H]2[C@H](C(=O)O)[C@H]21 (10 µM),-0.0396,114% (inactive)
C=CC(=O)N1CCN(C(=O)CNc2cc(I)c(Cl)cc2O)CC1 [K-Ras(G12C)-inhibitor-12] (10 µM),-0.138,111% (inactive)
Cc1ccccc1/N=N/c1ccc(NC(=O)c2ccnn2C)c(C)c1 (10 µM),-0.087,109% (inactive)
C[N+](C)(C)CCCCCC[N+](C)(C)C [hexamethonium] (10 µM),-0.257,114% (inactive)
CCNC1=Nc2ccc(Cl)cc2C(C)(c2ccccc2)O1 (configuration not stated) [etifoxine] (10 µM),0.159,106% (inactive)
CN(c1ccc(NC(=O)Nc2ccccc2)cc1)S(=O)(=O)c1cnn(-c2ccc(F)cc2)c1 (10 µM),0.268,83.5% (inactive)
C(#CCN1CCCC1)CN1CCCC1 [tremorine] (10 µM),0.107,96% (inactive)
NC(=O)N1c2ccccc2CC(O)c2ccccc21 (configuration not stated) [licarbazepine] (10 µM),0.188,97% (inactive)
CC(=O)c1cc([N+](=O)[O-])c(Sc2ccc(F)cc2F)s1 (10 µM),0.534,38.5% (active)
CCC(CC)(CC(=O)Nc1cccc(/C=C/c2nc(C3CCC3)cs2)c1)C(=O)O [cinalukast] (10 µM),0.068,105% (inactive)
CN(C)[C@@H]1C(O)=C(C(N)=O)C(=O)[C@@]2(O)C(O)=C3C(=O)c4c(O)cccc4[C@@](C)(O)[C@H]3[C@H](O)[C@@H]12 [oxytetracycline] (10 µM),-0.0366,106% (inactive)
Cn1cc(C2=C(c3cn(C4CCN(Cc5ccccn5)CC4)c4ccccc34)C(=O)NC2=O)c2ccccc21 [enzastaurin] (10 µM),-0.0103,112% (inactive)
O=C(NOCC1CC1)c1ccc(F)c(F)c1Nc1ccc(I)cc1Cl (10 µM),0.0812,100% (inactive)
CC(=O)N(OCc1ccccc1)[C@@H]1c2cc(C#N)ccc2OC(C)(C)[C@H]1O (10 µM),0.159,97.5% (inactive)
CSCC[C@H](NC(=O)[C@H](CC(C)C)NC(=O)CNC(=O)[C@H](Cc1ccccc1)NC(=O)[C@H](Cc1ccccc1)NC(=O)[C@H](CCC(N)=O)NC(=O)[C@H](CCC(N)=O)NC(=O)[C@@H]1CCCN1C(=O)[C@H](CCCCN)NC(=O)[C@@H]1CCCN1C(=O)[C@@H](N)CCCN=C(N)N)C(N)=O [substance-P] (10 µM),-0.0435,114% (inactive)
Cc1cccc(C)c1NC(=O)C[N+](C)(C)C (10 µM),0.198,97% (inactive)
C/C(=N\NC(=N)N)c1cc(NC(=O)CCCCCCCCC(=O)Nc2cc(/C(C)=N/NC(=N)N)cc(/C(C)=N/NC(=N)N)c2)cc(/C(C)=N/NC(=N)N)c1 [semapimod] (0.833333 µM),-0.352,115% (inactive)
COc1cc2c(c(OC)c1OC)-c1ccc(OC)c(=O)cc1[C@@H](NC(C)=O)CC2 [colchicine] (10 µM),-0.0542,96% (inactive)
C/C(=C\C(N)C(=O)O)CP(=O)(O)O (configuration not stated) (10 µM),0.064,110% (inactive)
NCCC(Oc1ccc(C(F)(F)F)cc1)c1ccccc1 (configuration not stated) [norfluoxetine] (10 µM),0.568,59% (active)
CC[C@H]1OC(=O)[C@@](C)(F)C(=O)[C@H](C)[C@@H](O[C@@H]2O[C@H](C)C[C@H](N(C)C)[C@H]2O)[C@](C)(OC)C[C@@H](C)C(=O)[C@H](C)[C@H]2N(CCCCn3cc(-c4cccc(N)c4)nn3)C(=O)O[C@]12C [solithromycin] (10 µM),0.351,104% (inactive)
O=c1ncccn1[C@@H]1O[C@H](CO)[C@@H](O)[C@H]1O [zebularine] (10 µM),0.0754,104% (inactive)
CC[N+](CC)(CC)CCOc1ccc(/C=C/c2ccccc2)cc1 (10 µM),-0.141,105% (inactive)
CN(N=O)C(=O)N[C@@H](C=O)[C@@H](O)[C@H](O)[C@H](O)CO [streptozotocin] (10 µM),0.0397,96% (inactive)

# Reference: the supplement of paper PMC13380429
